# Laboratory results as given in PubChem BioAssay (NCATS).
# Inconclusive results are not listed. A call without a number means that no potency is given here. Activity calls are given as the source filed them. Unless noted, calls come from the whole dose curve; as a rule, active = well fitted curve in the direction sought with a large enough effect; inconclusive = small, poorly fitted or top-dose-only effect, or another doubt; inactive = no such curve, though single readings can be large; an effect the other way counts as inactive or inconclusive.
# What was measured:
# [1] = biological target: Luciferin 4-monooxygenase (Photinus pyralis) (UniProt P08659); assay: Biochemical firefly luciferase enzyme assay for NPC (AID 624030);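 note: purified P. pyralis luciferase at 10 nM with luciferin and ATP substrate; nearly all actives have a fitted effect of over 70% in size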; conditions: purified P. pyralis luciferase, luminescence, 5 min; series mostly up to 58.6 µM
# Method in brief: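 Purified P. pyralis luciferase at 10 nM in 50 mM Tris Acetate (final), luminescence read within 5 minutes of enzyme addition to compounds. Activity normalised to PTC124 versus DMSO; concentration-response curves classed by r2, magnitude and activity.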
# [2] = S16 Schwann cell PMP22 intronic element firefly luciferase assay (AID 624032); conditions: S16 rat Schwann cells, PMP22 element FLuc, 24 h; series mostly up to 57.5 µM; note: nearly all actives have a fitted effect of over 30% in size; note: potency is the fitted concentration of half-maximal effect
# Method in brief: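 Rat S16 Schwann cells stably carrying firefly luciferase driven by a PMP22 intronic element, in 10% FBS, treated 24 h at 37 C. ONE-Glo luminescence normalized to PTC124 control and DMSO (0%); curves classed by r2, magnitude and activity.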
# [3] = S16 Schwann cell PMP22 intronic element beta-lactamase assay (AID 624044; calls by dose curve; note: nearly all actives have a fitted effect of over 15% in size); conditions: S16 rat Schwann cells, PMP22 element beta-lactamase FRET, 24 h; series mostly up to 38.3 µM
# Method in brief: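 Rat S16 Schwann cells with beta-Lac driven by a PMP22 intronic element, compound-treated 24 h at 37 °C. LiveBLAzer FRET B/G read: 460 nm normalized to potassium clavulanate vs DMSO; 535 nm FRET as viability; concentration-effect curves classified.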
# [4] = S16 Schwann cell viability assay (CellTiter-Glo assay) (AID 624031); conditions: S16 rat Schwann cells viability, 24 h; series mostly up to 57.5 µM; note: nearly all actives have a fitted effect of over 70% in size; note: potency is the fitted concentration of half-maximal effect
# Method in brief: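 Native S16 rat Schwann cells, 500-750 cells/well in DMEM with 10% FBS, dosed with compound after overnight culture and incubated 24h at 37 degree Celsius/5% CO2. Viability by CellTiter-Glo luminescence; % activity normalized to no-cell wells and DMSO-treated cells.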
# [5] = biological target: Glutaminase kidney isoform, mitochondrial (Homo sapiens) (UniProt O94925); assay: qHTS for Inhibitors of Glutaminase (GLS): LOPAC Validation (AID 624146); conditions: glutaminase enzyme activity inhibition; series mostly up to 46.1 µM;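 note: glutamate product detected by oxidase and peroxidase coupled Amplex red fluorescence gain; nearly all actives have a fitted effect of over 60% in size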
# Method in brief: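 hKGA in 45 mM KH2PO4 pH 8.2, 0.02% Tween-20 with pin-transferred compounds; 1 mM L-glutamine (stock) plus glutamate oxidase/HRP/Amplex Red coupling added. Fluorescence read initially and after 30 min at RT.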
# [6] = qHTS of Trypanosoma Brucei Inhibitors: LOPAC Validation (AID 624147); conditions: purified enzyme assay, luminescence, 45 min; series mostly up to 57.5 µM
# Method in brief: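 Luminescent Kinase-Glo Plus end-point after 45 min room-temperature reaction of T. brucei pyruvate kinase started with 130 uM ADP (final). Buffer TEA 50 mM pH 7.2 with KCl, MgCl2, BSA, Tween-20; titration-based qHTS with fitted concentration-effect curves.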
# [7] = biological target: Glucagon-like peptide 1 receptor (Homo sapiens) (UniProt P43220); assay: qHTS of GLP-1 Receptor Agonists: LOPAC Validation (AID 624148); conditions: GLP-1R agonist cell assay; series mostly up to 46.1 µM;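 note: higher luminescence signal means agonism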
# Method in brief: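 HEK293 cells stably co-expressing GLP-1R and a cAMP-responsive luciferase reporter, plated 12 hours before compound, then incubated 4-6 hr at 37 deg C. Luminescence read 12 min after detection reagent.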
# [8] = qHTS of Nrf2 Activators: LOPAC Validation (AID 624149); conditions: Nrf2/ARE reporter cell assay; series mostly up to 46.1 µM
# Method in brief: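 Luminescence read-out of ARE-luciferase activation: AREc32_Fluc cells treated with compounds for 24 hr at 37 deg C, then lysed with Steady-Glo for 30 min at room temperature before reading.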
# [9] = HTS Assay for Allosteric Antagonists of the Human D2 Dopamine Receptor: Hit Validation in HTRF (AID 624455); conditions: Cells stably expressing D1 dopamine receptor, inhibition mode; series mostly up to 46.1 µM;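 note: stable D1 dopamine receptor cell line scored for blocking the D1 response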
# Method in brief: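 First, antagonism was screened by calcium flux in a force-coupled, inducible Hek293 Trex D2 line challenged with EC80 dopamine. Hits then went into an HTRF assay in cells stably expressing D1, testing inhibition of the D1 response.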
# [10] = Cytotoxicity counterscreen for NFkB agonists and antagonists (AID 624476); conditions: NFkB reporter cell line viability counterscreen; series mostly up to 46.1 µM;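 note: cells exposed to compound for 48 hours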; note: potency is the fitted concentration of half-maximal effect
# [11] = qHTS Assay for Identification of Small Molecule Agonists for NFkB Signaling Pathway. (AID 624478); conditions: NFkB pathway reporter cell assay, agonist mode, cells co-stimulated with 10 pM TNF alpha; series mostly up to 46.1 µM;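 note: compounds tested together with TNF alpha at its EC50 of 10 pM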
# Method in brief: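 ME-180 cervical carcinoma, stable NFkB-RE beta-lactamase reporter; 1000 cells/well, overnight attachment; cpd + TNF alpha 10 pM final, 5 h 37 C; LiveBLAzer 2 h RT; FRET 460/530 nm, ex 405 nm.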
# [12] = qHTS Assay for Identification of Small Molecule Antagonists for NFkB Signaling Pathway. (AID 624479; calls by dose curve); conditions: NFkB pathway reporter cell assay, antagonist mode; series mostly up to 38.3 µM
# [13] = Cell Proliferation Assay against the TMD8 Cell Line (AID 651645); conditions: TMD8 DLBCL cell line proliferation/viability; at 46.1 µM (top of the series);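 note: cells exposed to compound for 48 h before reading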
# Method in brief: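 Viability by CellTiter-Glo after 48 h compound exposure of 500 log-phase TMD8 cells per well (RPMI, 5% FBS). Percent activity scaled between DMSO (100%) and 9.2 uM final bortezomib (0%).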
# [14] = Cell Proliferation Assay against the HBL1 Cell Line (AID 651646); conditions: HBL1 DLBCL cells; at 46.1 µM (top of the series);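 note: cells exposed to compound for 48 h before reading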
# Method in brief: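 HBL1 ABC DLBCL cells, 500/well in RPMI with 5% FBS, treated for 48 h at 37C. Viability read by CellTiter-Glo luminescence, normalized to DMSO as 100% and 9.2 uM bortezomib as 0%.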
# [15] = Cell Proliferation Assay against the TMD8 Cell Line (Caspase readout at 16 hrs) (AID 651712); conditions: TMD8 lymphoma cells, caspase activation luminescence; series mostly up to 46.1 µM
# Method in brief: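 TMD8 cells in RPMI with 5% FBS were treated with compound for 16 h at 37 C, then caspase 3/7 activation was read by Caspase-Glo luminescence. Percent activity was scaled to DMSO (0%) and 9.2 uM bortezomib final (100%).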
# [16] = Cell Proliferation Assay against the TMD8 Cell Line (Caspase readout at 8 hrs) (AID 651713); conditions: TMD8 lymphoma cells, caspase activation luminescence; series mostly up to 46.1 µM; note: potency is the fitted concentration of half-maximal effect
# Method in brief: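 Seed log-phase TMD8 cells, add compound by pin tool, incubate 8 h at 37C under 5% CO2, equilibrate to room temperature, add Caspase-Glo, wait 15 min, read luminescence; percent activity uses DMSO and 9.2 uM bortezomib controls.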
# [17] = qHTS assay for small molecule activators of the nuclear factor-kappa B (NF-kB) signaling pathway (AID 651749; active = well fitted activation curve with a large enough effect in the signal ratio; the % refers to the signal ratio); conditions: NF-kB-bla ME-180 cells, beta-lactamase FRET ratio, 16 h; stronger effect = higher value
# Method in brief: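 NF-kB-bla ME-180 cells carrying a beta-lactamase reporter under an NF-kB response element, 2,000 cells/well, exposed to compound for 16 hr at 37C; FRET-based beta-lactamase fluorescence read-out of pathway activation.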
# Luciferin 4-monooxygenase (Photinus pyralis), sequence (P08659 whole entry, looked up): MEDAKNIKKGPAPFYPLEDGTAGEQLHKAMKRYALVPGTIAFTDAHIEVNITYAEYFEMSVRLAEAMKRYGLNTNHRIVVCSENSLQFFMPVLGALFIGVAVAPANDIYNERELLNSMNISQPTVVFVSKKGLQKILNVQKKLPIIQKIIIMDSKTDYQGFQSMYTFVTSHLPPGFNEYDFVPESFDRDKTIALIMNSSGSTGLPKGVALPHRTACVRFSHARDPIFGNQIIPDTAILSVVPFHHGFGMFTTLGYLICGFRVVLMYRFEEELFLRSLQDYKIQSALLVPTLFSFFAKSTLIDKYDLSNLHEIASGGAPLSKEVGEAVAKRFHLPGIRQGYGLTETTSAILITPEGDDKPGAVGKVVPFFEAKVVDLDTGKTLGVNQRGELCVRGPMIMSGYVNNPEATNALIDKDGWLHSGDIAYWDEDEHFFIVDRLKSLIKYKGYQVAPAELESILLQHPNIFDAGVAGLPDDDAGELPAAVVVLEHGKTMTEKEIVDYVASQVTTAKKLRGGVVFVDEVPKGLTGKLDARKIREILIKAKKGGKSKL
# Glutaminase kidney isoform, mitochondrial (Homo sapiens), sequence (O94925 whole entry, looked up, canonical isoform): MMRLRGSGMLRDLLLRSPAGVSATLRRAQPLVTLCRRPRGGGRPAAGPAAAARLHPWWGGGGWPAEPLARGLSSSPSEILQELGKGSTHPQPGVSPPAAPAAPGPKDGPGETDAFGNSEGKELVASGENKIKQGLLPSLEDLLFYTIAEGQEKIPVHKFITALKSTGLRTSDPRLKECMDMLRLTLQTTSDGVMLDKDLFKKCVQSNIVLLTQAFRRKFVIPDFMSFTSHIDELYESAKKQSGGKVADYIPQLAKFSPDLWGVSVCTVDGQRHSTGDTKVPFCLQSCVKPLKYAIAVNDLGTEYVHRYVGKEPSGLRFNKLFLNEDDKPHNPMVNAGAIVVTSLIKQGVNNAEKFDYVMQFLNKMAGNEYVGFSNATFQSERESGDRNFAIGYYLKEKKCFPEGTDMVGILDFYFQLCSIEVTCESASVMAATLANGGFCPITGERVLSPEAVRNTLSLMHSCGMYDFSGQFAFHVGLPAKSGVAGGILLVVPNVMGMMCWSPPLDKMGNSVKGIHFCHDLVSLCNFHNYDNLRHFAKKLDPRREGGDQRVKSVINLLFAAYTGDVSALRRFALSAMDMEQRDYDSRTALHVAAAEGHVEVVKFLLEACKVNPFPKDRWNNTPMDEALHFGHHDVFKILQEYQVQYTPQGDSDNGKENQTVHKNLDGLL
# Glucagon-like peptide 1 receptor (Homo sapiens), sequence (P43220 whole entry, looked up): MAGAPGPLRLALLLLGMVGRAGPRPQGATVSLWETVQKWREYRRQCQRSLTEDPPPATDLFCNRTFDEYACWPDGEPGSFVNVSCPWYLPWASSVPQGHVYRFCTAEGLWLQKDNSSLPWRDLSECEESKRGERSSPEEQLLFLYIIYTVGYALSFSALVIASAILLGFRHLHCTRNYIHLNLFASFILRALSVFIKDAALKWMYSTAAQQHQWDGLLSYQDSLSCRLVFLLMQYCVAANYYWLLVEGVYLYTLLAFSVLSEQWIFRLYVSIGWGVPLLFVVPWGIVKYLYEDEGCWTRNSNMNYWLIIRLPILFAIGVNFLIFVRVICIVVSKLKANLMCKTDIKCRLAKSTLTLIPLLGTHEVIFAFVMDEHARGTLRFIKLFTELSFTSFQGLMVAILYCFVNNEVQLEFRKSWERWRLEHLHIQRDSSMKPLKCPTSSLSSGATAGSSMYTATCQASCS
smiles,measurement,setting,value
CCn1cc(C(=O)O)c(=O)c2cc(F)c(N3CCN(C)CC3)cc21,Potency,[1],inactive
same,Potency,[2],inactive
same,Potency,[3],inactive
CNC1CCCN(c2c(F)cc3c(=O)c(C(=O)O)cn(C4CC4)c3c2OC)C1 (stereo not given),Potency,[1],inactive
same,Potency,[4],inactive
same,Potency,[2],inactive
same,Potency,[3],inactive
CC(=O)[C@H]1CC[C@H]2[C@@H]3CCC4=CC(=O)CC[C@]4(C)[C@H]3CC[C@]12C,Potency,[1],inactive
same,outcome,[5],inactive
same,outcome,[6],inactive
same,outcome,[7],inactive
same,outcome,[8],inactive
same,Potency,[9],inactive
Cc1cccc(Nc2ccncc2S(=O)(=O)NC(=O)NC(C)C)c1,Potency,[1],inactive
same,Potency,[4],inactive
same,Potency,[2],inactive
O=C(O)CSCC(=O)NC1CCSC1=O (stereo not given),Potency,[1],inactive
CC1=CC(=O)c2ccccc2C1=O,Potency,[1],inactive
same,Potency,[4],14.4 µM (active)
same,Potency,[2],22.8 µM (active)
same,Potency,[3],inactive
COCCCOc1cc(C[C@@H](C[C@H](N)[C@@H](O)C[C@H](C(=O)NCC(C)(C)C(N)=O)C(C)C)C(C)C)ccc1OC,Potency,[1],inactive
CC(C)(C)C(=O)OCOP(=O)(COCCn1cnc2c(N)ncnc21)OCOC(=O)C(C)(C)C,Potency,[1],inactive
same,Potency,[4],inactive
CC(C)OC(=O)OCOP(=O)(CO[C@H](C)Cn1cnc2c(N)ncnc21)OCOC(=O)OC(C)C,Potency,[1],inactive
O=C(O)c1cn(C2CC2)c2cc(N3CCNCC3)c(F)cc2c1=O,Potency,[4],inactive
same,Potency,[2],inactive
CCN(CC)CCn1c(=O)c(Cc2ccc(OC)cc2)nc2ccccc21,Potency,[1],inactive
same,outcome,[5],inactive
same,outcome,[6],inactive
same,outcome,[7],inactive
same,outcome,[8],inactive
same,Potency,[9],inactive
same,Potency,[10],inactive
same,outcome,[11],inactive
same,Potency,[12],inactive
same,viability (% of control),[13],89.1%
same,"viability, percent of control",[14],99.1%
same,outcome,[15],inactive
same,Potency,[16],inactive
CN(C)CCc1c[nH]c2ccc(CS(=O)(=O)N3CCCC3)cc12,Potency,[1],inactive
same,Potency,[2],inactive
NC1(c2ccc(-c3nc4ccn5c(=O)[nH]nc5c4cc3-c3ccccc3)cc2)CCC1,Potency,[1],inactive
same,outcome,[11],inactive
same,viability (% of control),[13],-0.504%
same,"viability, percent of control",[14],1.05%
same,Potency,[16],26.4 µM (active)
COc1ccc(C(=O)CC(=O)c2ccc(C(C)(C)C)cc2)cc1,Potency,[1],inactive
same,Potency,[2],inactive
same,Potency,[3],inactive
CCOc1cc(N)c(Cl)cc1C(=O)NCC1CN(Cc2ccc(F)cc2)CCO1 (stereo not given),Potency,[4],inactive
same,Potency,[2],inactive
same,Potency,[3],inactive
CC1CC2C3CCC4=CC(=O)C=C[C@]4(C)[C@@]3(F)[C@@H](O)C[C@]2(C)[C@@]1(O)C(=O)CO (stereo not given in full),outcome,[5],inactive
same,outcome,[6],inactive
same,outcome,[7],inactive
same,outcome,[8],inactive
same,Potency,[9],inactive
NC(=O)c1ccc2[nH]ccc2c1,outcome,[5],inactive
same,outcome,[6],inactive
same,outcome,[7],inactive
same,outcome,[8],inactive
same,Potency,[9],inactive
COc1cc2c(Nc3ccc(Br)cc3F)ncnc2cc1OCC1CCN(C)CC1,Potency,[1],inactive
same,Potency,[2],9.07 µM (active)
same,Potency,[10],26.4 µM (active)
same,outcome,[11],inactive
same,viability (% of control),[13],8.14%
same,"viability, percent of control",[14],4.03%
same,outcome,[15],inactive
CCCc1cc(C(N)=S)ccn1,Potency,[1],inactive
same,Potency,[4],inactive
same,Potency,[2],inactive
CC1=C(C(=O)O)N2C(=O)[C@@H](NC(=O)C(N)c3ccccc3)[C@H]2SC1 (stereo not given in full),outcome,[6],inactive
same,outcome,[7],inactive
same,outcome,[8],inactive
CC[C@H](C)C(=O)O[C@H]1C[C@@H](C)C=C2C=C[C@H](C)[C@H](CC[C@@H]3C[C@@H](O)CC(=O)O3)[C@H]21,Potency,[1],inactive
same,Potency,[2],inactive
same,Potency,[3],inactive
same,activation,[17],-1.44% (inactive)
